High-throughput results from PubChem.
A selection: hits, their analogues and other compounds. The true share with any hit is near 2.8%.
CDK5 p35 inh: inhibitors of human CDK5/p35 kinase, primary screen, biochemical, single concentration | Cyclin-dependent kinase 5 (Homo sapiens) + Cyclin-dependent kinase 5 activator 1 (Homo … | Recombinant CDK5/p35, ADP-Glo luminescence, 60 min | inhibition, % at 10 µM | 330,000 tested, 0.01% active | AID 488839, 2010;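 active means highest replicate inhibition of at least 50% and at least 75% of replicates reaching 50%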;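 further: plate controls were DMSO neutral control for no effect and GW8510 at 10 µM for full effect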
FGF22 binding: binders of human FGF22 protein, primary screen, FGF22 synaptogenesis inhibitor project, biophysical, thermal shift, single point | activity (Tm shift, normalised), % at 9.99 µM | 340,000 tested, 1.5% active | AID 651658, 2012 | recombinant FGF22 thermal shift, SYPRO orange fluorescence; percent of sucrose octasulfate shift, DMSO zero;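 active means mean Tm shift, scaled 0 neutral to 100 positive control, at about 1.3% or above, every replicate too, limit read from the data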
Target sequence (Q9HCT0 whole entry, looked up): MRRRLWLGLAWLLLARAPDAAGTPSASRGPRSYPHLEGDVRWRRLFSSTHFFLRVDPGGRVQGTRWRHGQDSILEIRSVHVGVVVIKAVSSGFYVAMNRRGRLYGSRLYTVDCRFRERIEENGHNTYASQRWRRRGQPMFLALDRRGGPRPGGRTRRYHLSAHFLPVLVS
PglD DTNB: C. jejuni PglD acetyltransferase inhibitors, primary screen, biochemical, DTNB colorimetric, single point; UDP-N-acetylbacillosamine N-acetyltransferase PglD (Campylobacter jejuni); purified PglD enzyme, DTNB colorimetric CoA detection; inhibition, % at 12.5 µM; 360,000 tested, 0.098% active; in the data active means inhibition above about 16%, passing the limit was not always enough
dFosB act: activators of delta FosB homodimer, primary screen, biochemical, fluorescence polarization, TAMRA-CDK5 oligo, single point. Protein FosB (Mus musculus), P13346. 340,000 tested, 0.99% active. activation, % at 25 µM. purified delta FosB; percent of positive-control signal above neutral wells;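 active means mean activation above about 17%, with every replicate also reaching it, limit read from the data, passing the limit was not always enough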
SIRT5 inh: SIRT5 desuccinylase inhibitors, primary screen, biochemical, fluorescence imaging, single point, set 5 | NAD-dependent protein deacylase sirtuin-5, mitochondrial (Homo sapiens), Q9NXA8 | Purified SirT5, succinyl-peptide AMC, trypsin-coupled fluorescence | inhibition, % at 15 µM | 330,000 tested, 1.1% active | AID 652115, 2013; in the data active means inhibition above about 15%
Target sequence (Q9NXA8 whole entry, looked up): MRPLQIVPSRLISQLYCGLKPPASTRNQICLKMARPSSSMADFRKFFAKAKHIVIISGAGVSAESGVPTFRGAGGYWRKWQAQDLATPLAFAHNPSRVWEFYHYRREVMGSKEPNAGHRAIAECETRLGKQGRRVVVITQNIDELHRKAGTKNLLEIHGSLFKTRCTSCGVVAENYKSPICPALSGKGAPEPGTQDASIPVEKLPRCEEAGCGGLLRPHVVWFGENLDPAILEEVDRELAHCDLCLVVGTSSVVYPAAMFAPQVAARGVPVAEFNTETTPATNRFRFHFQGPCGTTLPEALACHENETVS
PvdQ inh: P. aeruginosa PvdQ acylase inhibitors, primary screen, biochemical, fluorescence, plate reader and imaging, single point; PvdQ acylase [Pseudomonas aeruginosa LESB58]; purified PvdQ acylase; inhibition, % at 10 µM; 340,000 tested, 0.063% active; in the data active means inhibition above about 30%, passing the limit was not always enough;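 further: 0% = vehicle neutral wells and 100% = reference inhibitor wells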
Active calls of the source: *.

Results for CCOc1ccc(Nc2nc3cc(S(=O)(=O)CC)ccc3o2)cc1 ?
CDK5 p35 inh: 0.5; FGF22 binding: 0.2; PglD DTNB: 4.5; dFosB act: -10.9; SIRT5 inh: 17.7*; PvdQ inh: -14.0

Results for Cc1ccc(S(=O)(=O)N(C)C[C@H]2Oc3ncc(-c4ccncc4)cc3C(=O)N([C@@H](C)CO)C[C@@H]2C)cc1 ?
FGF22 binding: 0.1; PglD DTNB: 0.4; SIRT5 inh: 32.5*

What do the screens show for `CC(=O)c1c(C)[nH]c(C(=O)N2CCN(c3ncccn3)CC2)c1C`?
CDK5 p35 inh: -0.4; FGF22 binding: -0.1; PglD DTNB: -0.5; dFosB act: 0.9; SIRT5 inh: 15.7*; PvdQ inh: 1.4

How did Nc1nc(Nc2ccccc2)sc1C(=O)c1ccccc1 do in these assays?
CDK5 p35 inh: 82.2*; FGF22 binding: -0.1; PglD DTNB: 3.9; dFosB act: -0.5; SIRT5 inh: 1.7; PvdQ inh: -8.6

How did CC(=O)c1cccc(NC(=O)CCCSc2ccccc2)c1 do in these assays?
CDK5 p35 inh: 1.6; FGF22 binding: 0.1; PglD DTNB: -2.8; dFosB act: -2.0; SIRT5 inh: 16.0*; PvdQ inh: -1.0

How did CC(C(=O)Nc1cccc(S(=O)(=O)N2CCOCC2)c1)N1CCN(c2ccc(F)cc2)CC1 (stereo not drawn) do in these assays?
CDK5 p35 inh: 0.0; FGF22 binding: 0.1; dFosB act: -13.5; SIRT5 inh: 16.1*; PvdQ inh: -11.7

What do the screens show for `CN1C(=O)c2cccc3c(S(=O)(=O)NCCc4ccccc4)ccc1c23`?
CDK5 p35 inh: 1.3; FGF22 binding: -0.3; PglD DTNB: -0.7; dFosB act: -9.7; SIRT5 inh: -7.1; PvdQ inh: -9.0

What do the screens show for `O=C(NC(CC(=O)N1CCN(c2ccccc2)CC1)c1ccccc1)c1ccccc1` (stereo not drawn)?
FGF22 binding: -0.4; PglD DTNB: -3.1

What do the screens show for `CN1C(=O)c2cc(NC(=O)NC3CCCC3)ccc2OC[C@H]2O[C@H](CC(=O)NCC3CC3)CC[C@H]21`?
FGF22 binding: 0.6; PglD DTNB: 1.9; SIRT5 inh: -3.0

Results for CS(=O)(=O)NN1C(=O)c2ccccc2NC12CCCC2 ?
CDK5 p35 inh: -5.0; FGF22 binding: 43.0*; dFosB act: -1.4; SIRT5 inh: -15.9; PvdQ inh: -3.8

What do the screens show for `COc1cccc(C(=O)Nc2ccc3c(c2)C(=O)N(C)C[C@H](OC)[C@H](C)CN(CCc2ccccc2)[C@@H](C)CO3)c1`?
FGF22 binding: 0.8; PglD DTNB: 1.7; SIRT5 inh: 12.6

Results for CCc1ccc(C(=O)CN2C(=O)NC(C)(c3ccc(C)cc3)C2=O)cc1 (stereo not drawn) ?
CDK5 p35 inh: -1.8; FGF22 binding: 43.4*; PglD DTNB: 1.5; dFosB act: -7.8; SIRT5 inh: -4.1; PvdQ inh: -1.0

Results for Cc1ccc(N(CC(=O)N2CCCCCC2)S(C)(=O)=O)cc1Cl ?
CDK5 p35 inh: -1.4; FGF22 binding: 0.0; PglD DTNB: -7.8; dFosB act: -6.8; SIRT5 inh: 5.6; PvdQ inh: -5.6

What do the screens show for `Nc1c(/C=C2/C=CC(=O)C(O)=C2)c(=O)nc2sc(CC(=O)N3CCOCC3)nn12`?
FGF22 binding: -0.1; PglD DTNB: -2.7; dFosB act: -1.1; SIRT5 inh: 34.1*; PvdQ inh: 1.5

How did c1cc2c3c(cccc3c1)NC1(CCCCCC1)N2 do in these assays?
CDK5 p35 inh: -0.1; PglD DTNB: 3.4; dFosB act: 22.5*; PvdQ inh: 6.5

How did Cc1cccnc1NS(=O)(=O)c1ccccc1 do in these assays?
FGF22 binding: 43.6*; PglD DTNB: 1.2

What do the screens show for `O=C(O)C1=C[C@H](c2ccc3c(c2)Cc2ccccc2-3)C[C@H](OCCCCO)O1`?
FGF22 binding: -0.2; PglD DTNB: 3.8; SIRT5 inh: 4.6

How did Cc1ccc(N(CC(=O)N2CCOCC2)S(C)(=O)=O)cc1Cl do in these assays?
CDK5 p35 inh: -2.3; FGF22 binding: 0.1; PglD DTNB: 1.1; dFosB act: 3.3; SIRT5 inh: 15.6*; PvdQ inh: 1.1

What do the screens show for `Cc1noc(C)c1NC(=O)N(C)C[C@@H]1Oc2ccc(NS(=O)(=O)c3ccc(F)cc3)cc2CC(=O)N([C@H](C)CO)C[C@H]1C`?
FGF22 binding: 0.1; PglD DTNB: 1.2; SIRT5 inh: -0.7

How did COc1ccc(S(=O)(=O)Nc2ccc3c(c2)C(=O)N([C@H](C)CO)C[C@H](C)[C@@H](CN(C)S(=O)(=O)c2cccs2)OCCCC[C@H](C)O3)cc1 do in these assays?
FGF22 binding: -0.3; PglD DTNB: 0.2; SIRT5 inh: 1.6

Results for COc1cc(NC(=O)c2ccccc2)c(OC)cc1NC(C)=O ?
CDK5 p35 inh: 0.6; PglD DTNB: -4.8; dFosB act: -3.0; PvdQ inh: 1.1

How did CO[C@@H]1CN(C)C(=O)c2ccc(NC(=O)C3CCOCC3)cc2OC[C@H](C)N(C(C)=O)C[C@H]1C do in these assays?
FGF22 binding: -0.1; PglD DTNB: 0.4

How did CC(=O)N1[C@H](CO)[C@H](c2ccc(-c3ccncc3)cc2)[C@@H]1CNC(=O)CC1CC1 do in these assays?
SIRT5 inh: 22.5*

Results for CC(=O)Nc1sc2c(c1-c1nc3ccccc3s1)CCN(C(C)C)C2 ?
CDK5 p35 inh: 0.5; PglD DTNB: -5.0; dFosB act: 35.4*; PvdQ inh: 13.0

What do the screens show for `Cc1ccc(/C=N/NC(=O)c2cc(-c3cccnc3)nc3ccccc23)cc1`?
CDK5 p35 inh: 0.9; FGF22 binding: 43.2*; dFosB act: -15.0; SIRT5 inh: -1.3; PvdQ inh: -11.4

Results for CO[C@H]1CN(C)C(=O)c2ccc(NC(=O)Nc3ccccc3)cc2OC[C@H](C)N(CC2CC2)C[C@H]1C ?
FGF22 binding: -0.4; PglD DTNB: -1.1; SIRT5 inh: 6.0

What do the screens show for `Cc1ccc(NC(=O)CN2C(=O)NC3(CCCc4ccccc43)C2=O)cc1S(=O)(=O)N1CCOCC1` (stereo not drawn)?
CDK5 p35 inh: -8.8; FGF22 binding: 43.9*; dFosB act: -8.0; SIRT5 inh: -4.4; PvdQ inh: -21.8

How did COc1ccc(NC(=O)Nc2cccc3c2O[C@@H](CN(C)C(=O)Nc2ccc4c(c2)OCO4)[C@@H](C)CN([C@H](C)CO)C3=O)cc1 do in these assays?
FGF22 binding: -0.1; PglD DTNB: 3.0; SIRT5 inh: 4.5

Results for C/C=C/c1ccc2c(c1)O[C@@H](CN(C)CC1CCCCC1)[C@@H](C)CN([C@@H](C)CO)S2(=O)=O ?
FGF22 binding: -0.4; PglD DTNB: -0.3; SIRT5 inh: 1.9
